Experiment [1] in a line: Tanguay_ZF_120hpf_JAW_legacy: (Legacy) Oregon State University Tanguay Lab 120 Hour Post-fertilization zebrafish Assay for Jaw Malformation (AID 2283638). An outline of the steps:
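Dechorionated Tropical 5D wild-type zebrafish embryos, one per well, exposed statically from 6 hpf to 120 hpf at 28C in 0.64% DMSO. Jaw malformation was scored by brightfield microscopy as present or absent. It was not scored in dead embryos.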

Experiment [2] in a line: Tanguay_ZF_120hpf_PE_legacy: (Legacy) Oregon State University Tanguay Lab 120 Hour Post-fertilization zebrafish Assay for Pericardial Edema (AID 2283640). In outline: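 Tropical 5D wild-type zebrafish embryos were statically exposed until 120 hpf at 28C, with 0.64% DMSO final. Pericardial edema was scored by brightfield as present or absent; endpoints were not scored in dead embryos.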

A short description of experiment [3]: Tanguay_ZF_120hpf_BRAI_legacy: (Legacy) Oregon State University Tanguay Lab 120 Hour Post-fertilization zebrafish Assay for Brain Malformation (AID 2283641). An outline of the steps: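 Tropical 5D wild-type zebrafish embryos exposed statically until 120 hpf at 28C, 0.64% DMSO final, sealed and dark. Brain malformation scored present/absent by brightfield at 120 hpf; dead embryos excluded. Trimethyltin chloride 5uM positive control.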

The nature of experiment [4]: Tanguay_ZF_120hpf_PFIN_legacy: (Legacy) Oregon State University Tanguay Lab 120 Hour Post-fertilization zebrafish Assay for Pectoral Fin Malformation (AID 2283648).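 Also: each larva judged yes or no for fin defect by brightfield with dead larvae skipped.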 An outline of the steps:
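Tropical 5D wild-type embryos, dechorionated with pronase at 4 hpf, were placed singly in wells at 6 hpf and statically exposed until 120 hpf at 28C, sealed and dark, with 0.64% (vol/vol) final DMSO; pectoral fin malformation scored present/absent.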

Experiment [5] can be described thus: Tanguay_ZF_120hpf_PIG_legacy: (Legacy) Oregon State University Tanguay Lab 120 Hour Post-fertilization zebrafish Assay for Pigmentation Malformation (AID 2283650). An outline of the steps: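 Tropical 5D wild-type zebrafish embryos, dechorionated with pronase at 4 hpf, were exposed singly from 6 hpf to 120 hpf statically at 28C in sealed, dark plates with 0.64% DMSO; pigmentation scored present/absent by brightfield microscopy, fitted against DMSO.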

Experiment [6] in a line: Tanguay_ZF_120hpf_SWIM_legacy: (Legacy) Oregon State University Tanguay Lab 120 Hour Post-fertilization zebrafish Assay for Swim Bladder Malformation (AID 2283654).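 Also: swim bladder malformation in each larva scored yes or no under brightfield.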 In outline:
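Dechorionated Tropical 5D wild-type embryos, placed singly from 6 hpf, were statically exposed at 28C to 120 hpf with 0.64% DMSO final; swim bladder malformation was scored present/absent by brightfield microscopy, gain of signal relative to DMSO controls.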

Experiment [7] is described as follows: Tanguay_ZF_120hpf_TRUN_legacy: (Legacy) Oregon State University Tanguay Lab 120 Hour Post-fertilization zebrafish Assay for Truncated Body (AID 2283655). In outline:
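Dechorionated Tropical 5D wild-type embryos placed singly from 6 hpf and statically exposed to 120 hpf at 28C, final DMSO 0.64%. Truncated body scored as present/absent by brightfield; not scored in dead embryos.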

Experiment [8] is described as follows: Tanguay_ZF_120hpf_NC_legacy: (Legacy) Oregon State University Tanguay Lab 120 Hour Post-fertilization zebrafish Assay for Notochord and Tail Malformation (AID 2283656). An outline of the steps:
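Dechorionated 5D zebrafish, 1/well from 6 hpf; static exposure to 120 hpf, 28C, sealed, dark; final DMSO 0.64% v/v. NC scored binary (present/absent); dead embryos not scored. Fit vs DMSO baseline, gain direction.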

Read-out in experiment [9]: xenobiotic metabolism (CYP1A2), CYP1A2 (gene 1544)
As to the kind of experiment: CLD_CYP1A2_6hr: CellzDirect (CLD) Gene Expression Assay for xenobiotic metabolism (CYP1A2) at 6 hours (AID 2283663).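 As to AC50: potency is for induction meaning a rise in mRNA above DMSO.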 In outline: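 Primary human hepatocytes from two donor preparations, dosed daily with multiple concentrations in 0.2% DMSO and harvested at 6 h. CYP1A2 mRNA induction measured by chemiluminescent qNPA, gain of signal fitted against DMSO; cytotoxicity flagged morphologically.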

Experiment [10] in a line: Tanguay_ZF_120hpf_OTIC_legacy: (Legacy) Oregon State University Tanguay Lab 120 Hour Post-fertilization zebrafish Assay for Otic Vesicle Malformation (AID 2283639). In outline: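 Tropical 5D wild-type zebrafish embryos were exposed statically in sealed, foil-covered plates at 28C until 120 hpf, with 0.64% (vol/vol) DMSO final. Otic vesicle malformation was scored present/absent by brightfield microscopy, with DMSO as baseline.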

Experiment [11] is described as follows: Tanguay_ZF_120hpf_CFIN_legacy: (Legacy) Oregon State University Tanguay Lab 120 Hour Post-fertilization zebrafish Assay for Caudal Fin Malformation (AID 2283649). In outline:
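Dechorionated Tropical 5D wild-type embryos, one per well from 6 hpf, static exposure to 120 hpf at 28C in 0.64% DMSO. Caudal fin malformation scored by brightfield as present/absent; not scored in dead embryos.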

The test system of experiment [12] is Thyroperoxidase (TPO), gene 54314. As to the kind of experiment: CCTE_Simmons_AUR_rTPO: CCTE's Amplex UltraRed Assay for Thyroperoxidase (TPO) Inhibition, Simmons Lab (AID 2283662).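 Also: potency for loss of signal meaning inhibition of peroxidase activity.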 In outline: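 Endpoint is decreased Amplex UltraRed fluorescence after a 30-min, 37C reaction of rat thyroid microsomes with 300 uM H2O2. Eight test concentrations (5 nM–87.5 uM final) in 0.5% DMSO, three biological replicates each.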

Experiment [13] is described as follows: CCTE_Simmons_CellTiterGLO_HEK293T: Viability Assessment in CCTE's Assays for Thyroperoxidase (TPO) Inhibition, Simmons Lab (AID 2283665).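 As to AC50: cells exposed to compound for 24 h before readout; actives reduce ATP signal below DMSO vehicle meaning cytotoxicity.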 In outline: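 HEK293T cells in DMEM with 1% FBS were dosed with 8 concentrations (5 nM–87.5 uM final, 0.5% DMSO) for 24 hr at 37C; ATP content was read by CellTiter-Glo luminescence, loss-of-signal versus DMSO, three biological replicates.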
In general terms: ATP-based viability assays read luminescence as a measure of living cells.

The nature of experiment [14]: Tanguay_ZF_120hpf_SOMI_legacy: (Legacy) Oregon State University Tanguay Lab 120 Hour Post-fertilization zebrafish Assay for Somite Malformation (AID 2283647). In outline: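 Dechorionated Tropical 5D wild-type zebrafish embryos, one per well from 6 hpf, statically exposed at 28C to 120 hpf in 0.64% DMSO; somite malformation scored present/absent by brightfield; trimethyltin 5 uM positive control; dead embryos not scored.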

Read-out in experiment [15]: xenobiotic metabolism (CYP1A1), CYP1A1 (gene 1543)
Kind of experiment: CLD_CYP1A1_6hr: CellzDirect (CLD) Gene Expression Assay for xenobiotic metabolism (CYP1A1) at 6 hours (AID 2283661). An outline of the steps: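 Primary human hepatocytes from two donors, compound versus 0.2% DMSO vehicle. CYP1A1 mRNA measured 6 h after dosing by quantitative nuclease protection assay with chemiluminescent read-out; induction fitted relative to DMSO, cytotoxicity flagged by microscopy.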

Molecules are shown by their SMILES. Results filed as inconclusive are left out. Active and inactive are the calls of the source. The calls were made as follows: active = hit-call score of the fitted dose curve at least 0.9, where 1 is the maximum; inconclusive = response in the unintended direction; inactive = score below 0.9.

Take `COC(=O)CSc1cc(N=c2sc(=O)n3n2CCCC3)c(F)cc1Cl`: the outcome in experiment [1], in experiment [2], in [3], in experiment [4], in experiment [5] and in experiment [6] was inactive. The outcome in experiment [7], in experiment [8] and in [9] was inactive.
For `COc1nc(C)nc(NC(=O)NS(=O)(=O)c2ccccc2OCCCl)n1`, the result in experiment [9] was inactive.
Take `O=C(Nc1ccc([N+](=O)[O-])cc1Cl)c1cc(Cl)ccc1O`: the call in experiment [1], in experiment [10], in [2], in [4], in experiment [11] and in [5] was inactive. In addition, the molecule was classed as inactive in experiment [6], in experiment [7] and in experiment [8]. Besides, the AC50 in experiment [12] is 3560 nM (active); in [9], 163 nM (active); in experiment [13], 5340 nM (active).
Consider `CSC(=O)c1cccc2nnsc12`, for which the result in experiment [1], in experiment [2], in experiment [3], in experiment [14], in experiment [4] and in experiment [11] was inactive. Moreover, the outcome in experiment [5], in experiment [6], in experiment [7], in experiment [8] and in experiment [13] was inactive. Further, the values for the half-maximal activity concentration (AC50) in [12] and in experiment [9] were 303 nM (active) and 33300 nM (active), respectively.
As for `CCC(O)=C1C(=O)CC(C(=O)O)CC1=O` (centres undefined), in experiment [15], the molecule was classed as inactive. For the same molecule, in experiment [9], the AC50 is 1890 nM (active).
As to `CCCOC(=O)NCCCN(C)C`, the outcome in experiment [1], in experiment [2], in experiment [3], in experiment [14], in [4] and in experiment [11] was inactive. The molecule was called inactive in experiment [5], in experiment [6], in experiment [8] and in [9].
Consider `CCCCOC(=O)[C@@H](C)Oc1ccc(Oc2ccc(C(F)(F)F)cn2)cc1`, for which the call in experiment [10], in [2], in [3], in [14], in experiment [4] and in [7] was inactive. Besides, the molecule was called inactive in experiment [9].
With `COC(=O)c1ccc(I)cc1S(=O)(=O)NC(=O)Nc1nc(C)nc(OC)n1`, the outcome in experiment [2], in experiment [3], in [14], in [4], in [11] and in experiment [5] was inactive. Besides, the molecule was classed as inactive in experiment [6], in experiment [7], in experiment [8] and in [9].

By AC50 is commonly meant the midpoint of the concentration-response curve, whichever way the signal moves.
